# Records with an inconclusive call do not appear. Entries that show only a call come without a potency. Unmarked numbers belong to inactive results. Calls of active or inactive are those of the source. Calls come from the whole dose curve; as a rule, active = well fitted curve in the direction sought with a large enough effect; inconclusive = small, poorly fitted or top-dose-only effect, or another doubt; inactive = no such curve, though single readings can be large; an effect the other way counts as inactive or inconclusive.
# Tests used:
# [1] = NCATS anti-infectives library activity on HEK293 viability as a counter-qHTS vs the C. elegans viability qHTS (AID 1745854);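 note: HEK293 cells exposed to compounds for 24 hr before the viability read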
# Method in brief: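 Compounds were acoustically plated (several concentrations, 1:5, final up to 41.7 uM), then 1500 HEK293 cells added per well and incubated 24 hr at 37C, 5% CO2. CellTiter-Glo was added and luminescence read after 10 min.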
# [2] = molecular target: Rap guanine nucleotide exchange factor 3 (Homo sapiens) (UniProt O95398); experiment: Confirmatory qHTS for agonist of cAMP-regulated guanine nucleotide exchange factor 3 (EPAC1) (AID 1645881);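 note: EPAC1 catalysed release of BODIPY-GDP from Rap1B seen as fluorescence loss; nearly all actives have a fitted effect of over 75% in size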
# [3] = molecular target: Rap guanine nucleotide exchange factor 4 (Homo sapiens) (UniProt Q8WZA2); experiment: Confirmatory qHTS for agonist of cAMP-regulated guanine nucleotide exchange factor 4 (EPAC2) (AID 1645884);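 note: nucleotide exchange releases bodipy-GDP from Rap1 and this lowers its fluorescence; nearly all actives have a fitted effect of over 65% in size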
# [4] = molecular target: Rap guanine nucleotide exchange factor 4 (Homo sapiens) (UniProt Q8WZA2); experiment: Confirmatory qHTS for antagonist of cAMP-regulated guanine nucleotide exchange factor 4 (EPAC2) (AID 1645885); note: nearly all actives have a fitted effect of over 25% in size; note: potency is the fitted concentration of half-maximal effect
# [5] = Viability counterscreen for antagonist of constitutive androstane receptor (CAR) against the NCATS DSHEA and TCM libraries (AID 1794837);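 note: compound exposure lasted 24 h before viability reading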
# Method in brief: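 HepG2-CYP2B6-hCAR cells, 2,500/well, were exposed 24 hr at 37C to substances together with 48 uM CITCO (final). Viability was read as CellTiter-Fluor fluorescence (Ex/Em 405/540 nm) after 1 hr.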
# [6] = molecular target: Rap guanine nucleotide exchange factor 3 (Homo sapiens) (UniProt O95398); experiment: Confirmatory qHTS for antagonist of cAMP-regulated guanine nucleotide exchange factor 3 (EPAC1) (AID 1645880); note: nearly all actives have a fitted effect of over 55% in size
# Method in brief: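 Nucleotide exchange uses 100 nM EPAC1, 250 nM RAP1B-BODIPY-GDP and 50 uM GDP, with compounds in a concentration-titration series. After 5 min at room temperature, fluorescence (480 nm ex/540 nm em) is read every 5 min for 30 min. Data are normalized to control ATA and DMSO.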
# Chain of Rap guanine nucleotide exchange factor 3 (Homo sapiens) (O95398 whole entry, looked up): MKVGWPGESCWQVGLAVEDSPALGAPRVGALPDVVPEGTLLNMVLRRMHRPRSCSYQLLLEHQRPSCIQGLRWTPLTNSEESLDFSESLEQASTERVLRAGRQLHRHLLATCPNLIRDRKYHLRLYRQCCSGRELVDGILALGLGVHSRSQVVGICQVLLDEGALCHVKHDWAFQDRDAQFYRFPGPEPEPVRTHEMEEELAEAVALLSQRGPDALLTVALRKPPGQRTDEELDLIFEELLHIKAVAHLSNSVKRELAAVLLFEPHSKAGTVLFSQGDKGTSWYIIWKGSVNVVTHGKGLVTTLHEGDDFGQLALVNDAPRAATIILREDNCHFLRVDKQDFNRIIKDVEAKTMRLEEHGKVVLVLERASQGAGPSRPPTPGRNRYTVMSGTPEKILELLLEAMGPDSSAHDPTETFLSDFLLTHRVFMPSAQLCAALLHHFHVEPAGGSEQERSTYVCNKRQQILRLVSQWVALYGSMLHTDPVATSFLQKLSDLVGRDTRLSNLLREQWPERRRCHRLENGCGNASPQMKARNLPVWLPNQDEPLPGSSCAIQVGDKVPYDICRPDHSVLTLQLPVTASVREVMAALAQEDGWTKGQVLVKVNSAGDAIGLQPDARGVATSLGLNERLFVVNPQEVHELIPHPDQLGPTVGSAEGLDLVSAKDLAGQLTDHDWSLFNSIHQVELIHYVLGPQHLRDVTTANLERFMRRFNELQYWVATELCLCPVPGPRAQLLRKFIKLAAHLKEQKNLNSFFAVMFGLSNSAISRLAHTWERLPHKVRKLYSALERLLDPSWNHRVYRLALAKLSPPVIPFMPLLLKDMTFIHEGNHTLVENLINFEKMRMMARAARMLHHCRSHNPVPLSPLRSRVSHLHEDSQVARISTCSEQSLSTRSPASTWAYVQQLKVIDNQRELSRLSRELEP
# Chain of Rap guanine nucleotide exchange factor 4 (Homo sapiens) (Q8WZA2 whole entry, looked up): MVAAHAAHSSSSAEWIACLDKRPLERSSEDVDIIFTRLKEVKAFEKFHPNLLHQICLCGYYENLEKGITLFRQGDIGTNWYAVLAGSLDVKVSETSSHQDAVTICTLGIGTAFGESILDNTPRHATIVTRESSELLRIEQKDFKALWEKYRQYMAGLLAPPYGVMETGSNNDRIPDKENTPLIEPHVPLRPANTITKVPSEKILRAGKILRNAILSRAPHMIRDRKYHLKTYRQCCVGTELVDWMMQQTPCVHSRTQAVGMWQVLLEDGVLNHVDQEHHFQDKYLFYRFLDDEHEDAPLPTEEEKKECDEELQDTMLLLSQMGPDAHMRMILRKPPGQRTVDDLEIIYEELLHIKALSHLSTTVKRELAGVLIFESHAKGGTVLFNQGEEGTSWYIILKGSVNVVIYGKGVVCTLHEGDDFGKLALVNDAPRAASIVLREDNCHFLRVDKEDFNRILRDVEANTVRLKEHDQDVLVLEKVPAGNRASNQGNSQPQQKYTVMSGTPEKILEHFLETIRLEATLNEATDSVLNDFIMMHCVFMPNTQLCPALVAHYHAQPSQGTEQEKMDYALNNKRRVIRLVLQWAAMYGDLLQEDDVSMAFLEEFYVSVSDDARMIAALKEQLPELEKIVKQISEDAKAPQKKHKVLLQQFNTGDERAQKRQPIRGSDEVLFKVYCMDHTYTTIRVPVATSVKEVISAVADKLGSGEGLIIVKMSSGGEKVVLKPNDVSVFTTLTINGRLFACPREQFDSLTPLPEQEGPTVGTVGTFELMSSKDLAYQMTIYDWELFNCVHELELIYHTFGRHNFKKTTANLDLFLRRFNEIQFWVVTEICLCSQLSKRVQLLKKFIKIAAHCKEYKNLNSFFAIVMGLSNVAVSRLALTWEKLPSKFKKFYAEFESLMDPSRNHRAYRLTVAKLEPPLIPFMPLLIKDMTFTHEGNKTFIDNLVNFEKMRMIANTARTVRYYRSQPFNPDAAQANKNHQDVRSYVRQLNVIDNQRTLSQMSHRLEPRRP
structure (smiles),measurement,setting,value
NCCCC[C@H](N)C(=O)O,"activity change, negative = cytotoxicity",[1],-19.5% [at 0.334 µM]
C=CC(C)(O)CC/C=C(\C)CCC=C(C)C (stereo not given),outcome,[2],inactive
same,outcome,[3],inactive
same,Potency,[4],44.1 µM (active)
COC1=C(OC)C(=O)C(C/C=C(\C)CC/C=C(\C)CC/C=C(\C)CC/C=C(\C)CC/C=C(\C)CC/C=C(\C)CC/C=C(\C)CC/C=C(\C)CC/C=C(\C)CCC=C(C)C)=C(C)C1=O,outcome,[5],inactive
CCCC(CCC)C(=O)OC1C[C@H]2CC[C@@H](C1)[N+]2(C)C (stereo not given in full),outcome,[1],inactive
NC(=O)Oc1ccc(Cc2ccccc2)cc1,outcome,[6],inactive
same,outcome,[2],inactive
same,outcome,[3],inactive
same,Potency,[4],inactive
O=C(NNCS(=O)(=O)O)c1ccncc1,outcome,[6],inactive
same,outcome,[2],inactive
same,outcome,[3],inactive
same,Potency,[4],inactive
C=C1CC[C@H](O)C/C1=C\C=C1/CCC[C@]2(C)[C@@H]([C@H](C)CCCC(C)C)CC[C@@H]12,outcome,[5],inactive

# — PubChem BioAssay (NCATS)
